In ChEMBL document CHEMBL2218924, “A broad activity screen in support of a chemogenomic map for kinase signalling research and drug discovery” (Biochem J, 2013) one finds residual activity data, which are given here for seven molecules.

Each structure is given as a SMILES string.

Test [1] deals with MAP kinase-activated protein kinase 2 (Homo sapiens) (UniProt P49137). The note with it: at 10 µM.
Test [2] addresses MAP kinase-activated protein kinase 3 (Homo sapiens) (UniProt Q16644). To be noted: at 10 µM.
Test [3] addresses Serine/threonine-protein kinase MARK1 (Homo sapiens) (UniProt Q9P0L2). The note with it: at 1 µM.
For test [4] the target is unchanged. The note with it: at 10 µM.
The target in test [5] is Dual specificity mitogen-activated protein kinase kinase 1 (Homo sapiens) (UniProt Q02750). The note with it: at 1 µM.
Chain of Dual specificity mitogen-activated protein kinase kinase 1 (Homo sapiens) (Q02750 whole entry): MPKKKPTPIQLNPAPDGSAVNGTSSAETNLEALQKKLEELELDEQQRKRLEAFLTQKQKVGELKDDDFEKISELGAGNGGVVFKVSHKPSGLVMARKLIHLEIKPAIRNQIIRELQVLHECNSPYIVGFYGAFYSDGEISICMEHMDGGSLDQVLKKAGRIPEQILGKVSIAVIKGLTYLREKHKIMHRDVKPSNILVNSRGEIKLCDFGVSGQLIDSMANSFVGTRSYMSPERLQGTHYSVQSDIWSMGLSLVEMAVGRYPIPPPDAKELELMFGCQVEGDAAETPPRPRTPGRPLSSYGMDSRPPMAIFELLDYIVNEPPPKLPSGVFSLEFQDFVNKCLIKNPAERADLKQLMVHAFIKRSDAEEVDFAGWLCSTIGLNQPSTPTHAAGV
The target is the same in test [6]. To be noted: at 10 µM.
The target in test [7] is Maternal embryonic leucine zipper kinase (Homo sapiens) (UniProt Q14680). The note with it: at 10 µM.
For test [8], the target named is Misshapen-like kinase 1 (Homo sapiens) (UniProt Q8N4C8). The note with it: at 1 µM.
Test [9] shares this target. The note with it: at 10 µM.
For test [10], the target named is T1, Dual specificity mitogen-activated protein kinase kinase 6 (Homo sapiens) (UniProt P52564).
T1 sequence (whole entry): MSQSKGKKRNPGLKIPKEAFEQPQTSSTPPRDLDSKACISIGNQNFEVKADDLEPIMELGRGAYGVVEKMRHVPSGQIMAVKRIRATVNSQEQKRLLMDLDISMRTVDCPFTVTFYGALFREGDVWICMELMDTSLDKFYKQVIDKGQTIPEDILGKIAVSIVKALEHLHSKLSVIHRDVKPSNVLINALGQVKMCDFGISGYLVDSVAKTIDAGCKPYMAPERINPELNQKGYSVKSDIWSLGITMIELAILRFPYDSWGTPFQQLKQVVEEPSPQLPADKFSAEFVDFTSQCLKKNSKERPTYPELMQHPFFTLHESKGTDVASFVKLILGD
To be noted: at 1 µM.

In test [11] the target is T1, Dual specificity mitogen-activated protein kinase kinase 6 (Homo sapiens). The note with it: at 10 µM.
Test [12] deals with T2, Dual specificity mitogen-activated protein kinase kinase 7 (Homo sapiens) (UniProt O14733).
T2 sequence (whole entry): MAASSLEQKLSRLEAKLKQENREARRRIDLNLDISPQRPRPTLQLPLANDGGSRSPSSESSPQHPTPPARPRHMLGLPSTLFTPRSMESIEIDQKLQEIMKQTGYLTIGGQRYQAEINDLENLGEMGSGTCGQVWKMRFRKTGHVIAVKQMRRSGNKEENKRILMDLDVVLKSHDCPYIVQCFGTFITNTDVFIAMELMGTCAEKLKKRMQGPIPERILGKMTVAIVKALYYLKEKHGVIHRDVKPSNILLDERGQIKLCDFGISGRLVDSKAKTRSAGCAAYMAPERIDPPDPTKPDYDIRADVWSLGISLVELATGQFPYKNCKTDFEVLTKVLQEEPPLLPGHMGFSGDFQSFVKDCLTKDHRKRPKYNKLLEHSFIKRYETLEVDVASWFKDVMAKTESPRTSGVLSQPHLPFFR
The note with it: at 1 µM.

In test [13] the target is T2, Dual specificity mitogen-activated protein kinase kinase 7 (Homo sapiens). The note with it: at 10 µM.
Test [14] addresses Myosin light chain kinase, smooth muscle (Homo sapiens) (UniProt Q15746). The note with it: at 1 µM.
Test [15] shares this target. To be noted: at 10 µM.
Test [16] addresses Mitogen-activated protein kinase kinase kinase 9 (Homo sapiens) (UniProt P80192). To be noted: at 1 µM.
Test [17] has the same target. The note with it: at 10 µM.
The target in test [18] is Serine/threonine-protein kinase MRCK alpha (Homo sapiens) (UniProt Q5VT25). The note with it: at 1 µM.
Chain of Serine/threonine-protein kinase MRCK alpha (Homo sapiens) (Q5VT25 whole entry): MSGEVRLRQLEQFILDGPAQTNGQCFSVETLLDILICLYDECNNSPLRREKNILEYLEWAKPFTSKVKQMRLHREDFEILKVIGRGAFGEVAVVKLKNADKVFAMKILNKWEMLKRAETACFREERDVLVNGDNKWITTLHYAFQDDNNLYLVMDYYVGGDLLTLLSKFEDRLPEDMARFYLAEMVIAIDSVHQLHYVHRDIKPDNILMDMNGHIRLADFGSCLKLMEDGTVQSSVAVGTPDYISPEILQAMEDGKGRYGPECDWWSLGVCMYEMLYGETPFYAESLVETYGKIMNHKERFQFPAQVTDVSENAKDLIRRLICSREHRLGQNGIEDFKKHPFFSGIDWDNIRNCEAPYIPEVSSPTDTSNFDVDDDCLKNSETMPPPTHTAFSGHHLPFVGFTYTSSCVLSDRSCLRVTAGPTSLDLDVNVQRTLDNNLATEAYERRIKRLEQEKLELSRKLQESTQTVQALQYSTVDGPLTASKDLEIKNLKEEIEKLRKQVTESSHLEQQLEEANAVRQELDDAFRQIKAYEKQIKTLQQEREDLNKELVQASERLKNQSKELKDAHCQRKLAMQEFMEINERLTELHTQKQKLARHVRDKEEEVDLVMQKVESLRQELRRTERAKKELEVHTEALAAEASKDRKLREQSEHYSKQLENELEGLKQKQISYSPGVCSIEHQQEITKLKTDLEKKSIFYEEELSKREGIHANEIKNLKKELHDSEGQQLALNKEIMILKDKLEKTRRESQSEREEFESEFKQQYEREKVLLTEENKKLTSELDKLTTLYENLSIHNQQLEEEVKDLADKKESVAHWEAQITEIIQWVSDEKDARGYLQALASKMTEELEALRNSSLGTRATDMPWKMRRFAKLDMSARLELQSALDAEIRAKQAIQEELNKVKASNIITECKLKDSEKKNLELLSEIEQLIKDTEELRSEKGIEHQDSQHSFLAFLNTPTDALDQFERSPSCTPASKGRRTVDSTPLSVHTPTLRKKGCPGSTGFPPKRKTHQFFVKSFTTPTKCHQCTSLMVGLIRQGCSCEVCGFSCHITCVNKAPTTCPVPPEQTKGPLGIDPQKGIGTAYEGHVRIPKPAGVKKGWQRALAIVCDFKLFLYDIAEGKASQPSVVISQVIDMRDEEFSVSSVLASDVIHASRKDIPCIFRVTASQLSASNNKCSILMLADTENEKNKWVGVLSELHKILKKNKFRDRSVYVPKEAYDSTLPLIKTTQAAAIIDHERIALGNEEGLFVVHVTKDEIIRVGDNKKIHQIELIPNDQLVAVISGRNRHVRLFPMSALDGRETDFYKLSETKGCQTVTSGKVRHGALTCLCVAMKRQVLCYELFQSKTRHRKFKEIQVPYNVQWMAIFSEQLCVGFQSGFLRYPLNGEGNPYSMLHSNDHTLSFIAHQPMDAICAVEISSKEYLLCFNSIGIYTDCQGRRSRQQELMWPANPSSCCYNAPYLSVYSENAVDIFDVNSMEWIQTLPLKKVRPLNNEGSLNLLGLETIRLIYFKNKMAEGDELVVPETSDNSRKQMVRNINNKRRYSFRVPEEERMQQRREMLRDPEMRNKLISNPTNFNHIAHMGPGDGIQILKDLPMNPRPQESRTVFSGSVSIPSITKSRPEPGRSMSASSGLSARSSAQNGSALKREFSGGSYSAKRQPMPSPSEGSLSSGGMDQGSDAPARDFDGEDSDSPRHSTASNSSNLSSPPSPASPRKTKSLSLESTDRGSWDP
Test [19] has the same target. To be noted: at 10 µM.
For test [20], the target named is Maternal embryonic leucine zipper kinase (Homo sapiens) (UniProt Q14680). The note with it: at 1 µM.

Chain of Myosin light chain kinase, smooth muscle (Homo sapiens) (Q15746 whole entry): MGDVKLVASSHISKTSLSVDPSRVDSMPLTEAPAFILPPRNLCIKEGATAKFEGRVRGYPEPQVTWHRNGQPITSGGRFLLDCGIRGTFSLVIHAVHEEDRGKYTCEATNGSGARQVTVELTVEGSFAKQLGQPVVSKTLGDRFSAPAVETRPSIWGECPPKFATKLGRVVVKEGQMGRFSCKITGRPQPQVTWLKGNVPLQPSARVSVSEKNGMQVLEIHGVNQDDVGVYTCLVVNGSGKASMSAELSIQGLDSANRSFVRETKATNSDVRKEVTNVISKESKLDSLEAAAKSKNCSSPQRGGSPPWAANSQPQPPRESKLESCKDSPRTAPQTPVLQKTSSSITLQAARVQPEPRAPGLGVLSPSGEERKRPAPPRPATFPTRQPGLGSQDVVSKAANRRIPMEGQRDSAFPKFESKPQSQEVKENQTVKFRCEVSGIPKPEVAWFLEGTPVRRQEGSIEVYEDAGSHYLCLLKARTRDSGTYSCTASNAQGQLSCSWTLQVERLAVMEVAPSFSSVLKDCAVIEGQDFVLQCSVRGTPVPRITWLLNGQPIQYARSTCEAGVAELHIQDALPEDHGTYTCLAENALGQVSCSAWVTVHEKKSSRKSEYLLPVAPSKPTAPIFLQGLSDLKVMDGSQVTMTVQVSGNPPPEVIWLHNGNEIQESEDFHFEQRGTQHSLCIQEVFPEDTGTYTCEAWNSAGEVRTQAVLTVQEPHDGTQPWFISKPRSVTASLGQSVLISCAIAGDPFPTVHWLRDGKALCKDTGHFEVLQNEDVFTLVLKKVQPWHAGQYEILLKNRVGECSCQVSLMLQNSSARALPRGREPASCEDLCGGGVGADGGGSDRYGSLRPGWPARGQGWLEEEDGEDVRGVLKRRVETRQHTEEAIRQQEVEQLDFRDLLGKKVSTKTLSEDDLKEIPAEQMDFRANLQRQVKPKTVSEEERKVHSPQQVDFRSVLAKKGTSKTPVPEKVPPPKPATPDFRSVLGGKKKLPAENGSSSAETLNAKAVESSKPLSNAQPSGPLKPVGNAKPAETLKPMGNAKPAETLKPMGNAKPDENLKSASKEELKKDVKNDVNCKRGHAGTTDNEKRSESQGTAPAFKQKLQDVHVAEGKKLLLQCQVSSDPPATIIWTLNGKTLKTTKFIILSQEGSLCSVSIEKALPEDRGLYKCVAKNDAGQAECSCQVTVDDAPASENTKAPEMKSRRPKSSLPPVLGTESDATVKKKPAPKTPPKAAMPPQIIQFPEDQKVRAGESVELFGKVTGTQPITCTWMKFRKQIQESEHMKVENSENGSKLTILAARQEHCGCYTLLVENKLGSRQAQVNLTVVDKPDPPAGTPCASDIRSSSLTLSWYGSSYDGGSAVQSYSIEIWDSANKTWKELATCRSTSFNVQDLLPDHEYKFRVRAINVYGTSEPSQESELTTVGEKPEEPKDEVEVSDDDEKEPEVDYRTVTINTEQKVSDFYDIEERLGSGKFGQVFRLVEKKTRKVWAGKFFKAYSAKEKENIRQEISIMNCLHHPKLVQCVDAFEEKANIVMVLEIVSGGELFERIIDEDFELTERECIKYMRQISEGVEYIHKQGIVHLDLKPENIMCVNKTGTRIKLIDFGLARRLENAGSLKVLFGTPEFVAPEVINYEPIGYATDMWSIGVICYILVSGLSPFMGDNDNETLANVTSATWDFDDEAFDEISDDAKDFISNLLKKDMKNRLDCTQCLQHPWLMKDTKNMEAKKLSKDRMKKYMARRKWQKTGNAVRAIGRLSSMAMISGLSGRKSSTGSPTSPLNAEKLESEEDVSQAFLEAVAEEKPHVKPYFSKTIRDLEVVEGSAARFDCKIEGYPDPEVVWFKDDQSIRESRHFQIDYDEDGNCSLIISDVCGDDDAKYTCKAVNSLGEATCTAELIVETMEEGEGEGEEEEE
Chain of Mitogen-activated protein kinase kinase kinase 9 (Homo sapiens) (P80192 whole entry, looked up): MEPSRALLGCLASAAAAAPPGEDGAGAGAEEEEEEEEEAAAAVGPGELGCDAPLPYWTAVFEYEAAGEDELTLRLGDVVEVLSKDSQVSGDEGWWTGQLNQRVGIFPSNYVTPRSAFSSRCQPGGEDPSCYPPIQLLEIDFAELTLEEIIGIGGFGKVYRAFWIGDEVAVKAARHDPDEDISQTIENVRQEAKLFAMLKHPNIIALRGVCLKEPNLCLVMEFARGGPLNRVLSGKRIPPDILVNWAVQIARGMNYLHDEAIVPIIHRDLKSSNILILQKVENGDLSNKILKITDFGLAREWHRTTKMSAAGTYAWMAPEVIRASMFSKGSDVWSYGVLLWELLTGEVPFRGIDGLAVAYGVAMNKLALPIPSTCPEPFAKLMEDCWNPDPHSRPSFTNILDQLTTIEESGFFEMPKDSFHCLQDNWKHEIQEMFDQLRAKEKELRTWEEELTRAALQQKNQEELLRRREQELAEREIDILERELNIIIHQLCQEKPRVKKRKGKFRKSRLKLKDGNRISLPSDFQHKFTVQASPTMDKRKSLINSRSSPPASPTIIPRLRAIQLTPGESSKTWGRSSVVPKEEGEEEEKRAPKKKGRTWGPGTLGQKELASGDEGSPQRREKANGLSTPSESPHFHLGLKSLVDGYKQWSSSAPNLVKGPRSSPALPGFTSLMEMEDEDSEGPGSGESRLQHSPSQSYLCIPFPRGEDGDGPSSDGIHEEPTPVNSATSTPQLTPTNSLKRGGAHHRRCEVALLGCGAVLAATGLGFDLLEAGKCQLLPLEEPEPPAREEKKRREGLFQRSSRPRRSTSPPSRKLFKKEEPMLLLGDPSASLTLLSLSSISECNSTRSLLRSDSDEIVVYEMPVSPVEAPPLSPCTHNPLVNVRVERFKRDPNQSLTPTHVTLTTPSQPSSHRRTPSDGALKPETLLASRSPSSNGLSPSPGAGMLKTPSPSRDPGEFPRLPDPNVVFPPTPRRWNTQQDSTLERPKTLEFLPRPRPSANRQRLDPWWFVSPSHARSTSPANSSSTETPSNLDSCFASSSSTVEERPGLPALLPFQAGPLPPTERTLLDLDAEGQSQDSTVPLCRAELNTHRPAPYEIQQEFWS

With `O=Nc1c(-c2c(O)[nH]c3ccccc23)[nH]c2ccccc12`, the residual activity is 76% in [1]; 88% in test [2]; 37% in test [3]; 5% in test [4]; 64% in test [5]; 55% in test [6]. Besides, the residual activity in [7] amounted to 7%; in test [8], 54%; in test [9], 10%; in test [10], 63%; in test [11], 40%; in [12], 52%. In addition, the residual activity is 7% in test [13]; 46% in [14]; 13% in test [15]; 6% in test [16]; 1% in test [17]; 142% in [18]. Also, the residual activity in test [19] came out at 135%.
As for `c1ccc(-c2n[nH]c3c2oc2ccccc23)cc1`, the residual activity is 69% in [3]; 44% in test [4]; 43% in test [20]; 7% in test [7]; 73% in test [8]; 34% in test [9]. The residual activity in test [10] came to 76%; in test [11], 89%; in [12] it was 87%; in [13] it was 67%; in [14], 66%; in test [15], 64%. Besides, the residual activity in [16] stood at 69%; in test [17] it was 39%; in test [18] it was 92%; in test [19], 116%.
As to `N#C/C(=C(\N)Sc1ccc(N)cc1)c1ccccc1C(F)(F)F`, the residual activity in test [1] is 69%; in [2] it was 88%; in test [3], 72%; in [4] it was 54%; in test [5], 104%; in test [6], 101%. The residual activity was 67% in test [20]; 62% in test [7]; 106% in [8]; 91% in [9]; 93% in test [10]; 83% in test [11]. The residual activity in test [12] came out at 88%; in test [13], 96%; in test [14], 95%; in test [15], 75%; in test [16], 93%; in test [17], 89%. Besides, the residual activity was found to be 107% in [18] and 94% in test [19].
In the case of `N#CC(C#N)=C(N)/C(C#N)=C/c1ccc(O)cc1`, the residual activity in [1] was determined as 87%; in test [3], 89%; in [4] it was 75%; in test [20], 70%; in test [7], 78%; in test [8], 89%. Moreover, the residual activity amounted to 88% in test [9]; 91% in test [10]; 99% in [11]; 94% in test [12]; 68% in [14]; 85% in [15]. In addition, the residual activity came out at 99% in [16], 97% in [17], 90% in test [18] and 76% in [19].
For `Cc1cccc(-c2[nH]c(C(C)(C)C)nc2-c2ccc3c(c2)OCO3)n1`, the residual activity came out at 96% in test [1]; 85% in test [3]; 77% in test [4]; 96% in [6]; 75% in test [20]; 103% in test [7]. The residual activity in [8] was 101%; in [9], 90%; in [10], 70%; in test [11], 39%; in test [12], 107%; in test [13] it was 83%. Further, the values for the residual activity in [14], in test [15] and in [16] were 84%, 90% and 99%, respectively.
In the case of `O=[N+]([O-])c1ccc(-c2nc(-c3ccc(F)cc3)c(-c3ccncc3)[nH]2)cc1`, the residual activity in [1] is 102%; in test [2], 104%; in test [3], 91%; in [4] it was 90%; in test [5], 109%; in test [6], 127%. Besides, the residual activity in [20] turned out to be 97%; in test [7], 87%; in [8] it was 74%; in test [9], 63%; in [10] it was 50%; in test [11], 4%. In addition, the residual activity in test [12] is 101%; in [13], 98%; in test [14] it was 100%; in test [15] it was 86%; in test [17] it was 83%; in test [18], 126%. In test [19], the residual activity came to 98%.
For `CCC(=O)Nc1ccc2ncnc(Nc3cccc(Br)c3)c2c1`, the residual activity in [1] is 95%; in [2], 88%; in test [3], 84%; in test [4], 90%; in [5], 93%; in test [6], 92%. The residual activity was found to be 90% in test [20]; 96% in test [7]; 83% in test [8]; 82% in test [9]; 77% in [10]; 108% in test [11]. For the same molecule, the residual activity in test [12] turned out to be 94%; in test [13] it was 89%; in test [14], 68%; in [15], 82%; in [16], 89%; in test [17], 78%. In addition, the residual activity in test [18] is 109%; in [19] it was 101%.
